Source: PubChem
This excerpt belongs to a sample that is enriched for hits.
p53ts 32C tox: cytotoxicity in p53ts cells at permissive temperature; H1299-p53A138V at 32C, ATP luminescence viability, 24 h; Potency, µM (top dose mostly 46.1 µM), usual class: cytotoxic; 130,000 compounds, 0.93% hits; AID 924; also: nearly all actives have a fitted effect of over 55% in size
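Cells: H1299 p53ts (A138V), 600/well, pre-incubated 16–30 h at 37C. Cpd up to 46 uM, 24 h, 32C. Readout: ATPlite luminescence, 20 min RT. Normalization: DMSO vs tamoxifen 100 uM. AC50 by Hill equation.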
IkB signaling: inhibitors of IkB signaling in ABC-DLBCL cells; ABC-DLBCL IkBa-CBG/CBR dual luciferase ratio, 4 h; response scale: scaled: untreated 0%, proteasome inhibitor 100%; Potency, µM (titrated, usually from 57.1 µM); 110,000 compounds, 0.04% hits; active = well fitted curve in the direction sought with a large enough effect in the signal ratio, not every such curve was filed as active; inconclusive = small, poorly fitted or top-dose-only effect, or a change in a side signal; the % refers to the signal ratio;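 also: the direction sought is a rising ratio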
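Luminescence ratio of IκBα-fused green versus native red beetle luciferase in OCI-Ly3 cells, 4 h post-doxycycline with compound; red signal alone, scaled from basal (0%) to zero light (-100%), flagged nonspecific or cytotoxic effects.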
IMPase cell inh: membrane-permeable compound that blocks inositol monophosphatase | AID 901 | 120,000 tested, under 10 active | inhibition (IP1 accumulation), % at 46.1 µM | CHO-M1 cells, IP1 accumulation, HTRF TR-FRET ratio; active = well fitted curve in the direction sought with a large enough effect in the signal ratio, not every such curve was filed as active; inconclusive = small, poorly fitted or top-dose-only effect, or a change in a side signal; inactive = no such curve, though single readings can be large or run the other way; the % refers to the signal ratio;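 also: cells stimulated with carbachol in lithium chloride buffer; higher means more IMPase inhibition seen as more IP1 and lower FRET ratio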
Target sequence (P97697 whole entry, looked up): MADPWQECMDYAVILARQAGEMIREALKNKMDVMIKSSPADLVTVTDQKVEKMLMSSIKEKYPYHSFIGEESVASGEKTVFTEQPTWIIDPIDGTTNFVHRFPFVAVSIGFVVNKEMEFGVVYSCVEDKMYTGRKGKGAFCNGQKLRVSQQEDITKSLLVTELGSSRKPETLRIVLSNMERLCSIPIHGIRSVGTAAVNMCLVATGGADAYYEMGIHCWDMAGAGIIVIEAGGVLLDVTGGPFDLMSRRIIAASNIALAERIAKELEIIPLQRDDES
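CHO-M1, 2000 cells/well, cultured 16–30 h; cpd up to 46 uM; carbachol (50 uM solution, stimulation buffer w/ 50 mM LiCl, pH 7.4), 30 min 37C; IP-One TR-FRET, 10 min RT; Ex 320/Em 665, 620; Hill-fit AC50.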
Luciferase inh: firefly luciferase inhibition; P08659; purified firefly luciferase, luminescence, 8 min; Potency, µM (series often up to 57.1 µM), actives largely listed as inhibitors; 72,000 compounds, 2.2% hits; also: nearly all actives have a fitted effect of over 40% in size
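Here, luciferase activity is measured as luminescence following an 8 min room-temperature reaction at 10 uM ATP, pH 7.2. Every library sample is titrated.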
p53ts 39C tox: kills p53ts cells at the nonpermissive temperature; H1299-p53A138V viability at 39C, ATP luminescence, 24 h; Potency, µM (highest dose often 46.1 µM), actives largely listed as cytotoxic; 130,000 compounds, 1.5% hits; also: nearly all actives have a fitted effect of over 55% in size
Peg3 imprint: induces erasure of genomic imprints in mouse ES cells; 110,000 compounds, 0.02% hits; AID 1948; Potency, µM (doses to about 60.7 µM), usual class: activators; mouse ES Peg3-LacZ reporter, beta-gal luminescence, 40 h
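Readout: BetaGlo luminescence (5 min, room temp) for LacZ from the normally silent maternal Peg3 allele in female Peg3LacZ-Neo ES cells. Cells 300/well, 40 h, 37C, 5% CO2. Data normalized per plate to negative controls.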
Hits are given with their value; ! = not confirmed by another sample; [ ] = another dose, or the depositor's remark. Unless noted, calls follow the shape of the dose curve; as a rule, active = well fitted curve in the direction sought with a large enough effect; inconclusive = small, poorly fitted or top-dose-only effect, or another doubt; inactive = no such curve, though single readings can be large; an effect the other way counts as inactive or inconclusive.

Screening CN(C)c1ccc(NC(=S)c2ccccn2)cc1 returned p53ts 32C tox 1.58µM, IkB signaling inconclusive, Luciferase inh 0.794µM, p53ts 39C tox 2.51µM and Peg3 imprint inactive.
For O=C(COC(=O)c1cnccn1)c1ccc2c(c1)CCCC2 the results were p53ts 32C tox inactive, IkB signaling inactive, IMPase cell inh inactive, Luciferase inh 20µM, p53ts 39C tox inactive and Peg3 imprint inactive.
Screening C[C@H]1CN(S(=O)(=O)c2cccc3cnccc23)CCN1 returned p53ts 32C tox inactive, IkB signaling inactive, IMPase cell inh inactive, Luciferase inh inactive and p53ts 39C tox inactive.
For O=Nc1c(-c2c(O)[nH]c3cc(Br)ccc23)[nH]c2ccccc12 the results were p53ts 32C tox 12.6µM, IMPase cell inh inactive, p53ts 39C tox 12.6µM and Peg3 imprint inactive.
For C=CC(=O)NC(C)C the results were p53ts 32C tox inactive[1.84 µM], IkB signaling inactive, p53ts 39C tox inactive and Peg3 imprint inactive.
For CCc1ccc(NC(=O)CC2C(=O)N(c3ccc(F)cc3)C(=O)N2Cc2ccc(F)cc2)cc1 (stereo unspecified) the results were p53ts 32C tox inactive, IkB signaling inconclusive, p53ts 39C tox inactive and Peg3 imprint inactive[10.9 µM].
For CCN(CC)C(=O)Cn1c(=O)cc(C)c2c(C)nn(C)c21 the results were p53ts 32C tox inactive, IkB signaling inactive, p53ts 39C tox inactive and Peg3 imprint inactive[10.9 µM].
For COc1cccc(Cn2c(=O)cnc3cnc(N4CCOCC4)nc32)c1 the results were p53ts 32C tox inactive, IkB signaling inactive[11.4 µM], Luciferase inh inactive[11.4 µM] and p53ts 39C tox inactive.
For COc1cc(NC(=O)c2cc3ccccn3n2)cc(OC)c1OC the results were p53ts 32C tox inactive, IkB signaling inactive, p53ts 39C tox inactive and Peg3 imprint inactive[10.9 µM].
`Cc1cc(-c2ccc(N3C(=O)CCC3=O)c(C)c2)ccc1N1C(=O)CCC1=O` gave p53ts 32C tox inconclusive, IkB signaling inactive, IMPase cell inh inactive, Luciferase inh 16µM, p53ts 39C tox inactive and Peg3 imprint inactive.
CCN1CCCC1CNC(=O)C(=O)Nc1cccc(OC)c1 (stereo unspecified) was read as IMPase cell inh inactive.
`CCc1ccc(Nc2cc(C)nc3nc(Cc4ccc(Cl)cc4)nn23)cc1` gave p53ts 32C tox inactive, IkB signaling inconclusive, p53ts 39C tox 20µM and Peg3 imprint inactive[10.9 µM].
`CO[C@@H]1COC(=O)C/C=C\[C@@H](C)[C@@H]2C=C[C@H](O)[C@@H](COC(=O)CCC[C@H]1C)O2` gave p53ts 32C tox inactive[9.22 µM], Luciferase inh inactive[11.4 µM] and p53ts 39C tox inactive[9.22 µM].
`Cc1ccc(CNC(=O)c2cccc(Nc3nc4ccccc4n4nnnc34)c2)cc1` gave p53ts 32C tox inconclusive, IkB signaling inconclusive, IMPase cell inh inactive, p53ts 39C tox 6.31µM and Peg3 imprint inactive[10.9 µM].
For Nc1nc(Nc2ccccc2)nc2ccccc12 the results were p53ts 32C tox 3.98µM, IkB signaling inconclusive, IMPase cell inh inactive, Luciferase inh 6.31µM, p53ts 39C tox 2.51µM and Peg3 imprint inactive.
Screening Cc1noc(C)c1S(=O)(=O)N(CC(=O)NCCc1ccc(Cl)cc1)c1ccc(C(C)C)cc1 returned p53ts 32C tox inactive, IkB signaling inactive, p53ts 39C tox inactive and Peg3 imprint inactive[10.9 µM].
For CC1(COc2ccc(C[C@H]3SC(=O)NC3=O)cc2)CCCCC1 the results were p53ts 32C tox inconclusive, IkB signaling inconclusive, IMPase cell inh inactive, Luciferase inh inactive, p53ts 39C tox 39.8µM and Peg3 imprint inactive.
Cc1cccc(N2CCN(c3ccc(C(=O)O)cc3NC(=O)c3cccc(Cl)c3)CC2C)c1 (stereo unspecified) was read as p53ts 32C tox inactive, IkB signaling inconclusive, p53ts 39C tox inactive and Peg3 imprint inactive[10.9 µM].
Screening O=C(NCc1ccc(F)cc1)c1cc2n(n1)CCCN(Cc1ccc(F)cc1)C2=O returned p53ts 32C tox inactive, IkB signaling inconclusive, p53ts 39C tox inactive and Peg3 imprint inactive[10.9 µM].
`CCCN1CCN(CCCNC(=O)C2CCCN(c3nc4ccc(OCC)cc4s3)C2)CC1` (stereo unspecified) gave p53ts 32C tox inconclusive, IkB signaling inconclusive, IMPase cell inh inactive, Luciferase inh 7.9µM, p53ts 39C tox inconclusive and Peg3 imprint inactive.
`Clc1ccc2oc(-c3cccnc3)nc2c1` gave IMPase cell inh inactive.
`Cc1cc(N2CCN(C)CC2)nc2ccc(NC(=O)Nc3ccccc3)cc12` gave p53ts 32C tox inconclusive, IkB signaling inactive, p53ts 39C tox inconclusive and Peg3 imprint inactive[10.9 µM].
CCOCC(=O)Nc1nc2ccc(OCC)cc2s1 was read as p53ts 32C tox inactive, IkB signaling inactive, IMPase cell inh inactive, Luciferase inh inactive, p53ts 39C tox inactive and Peg3 imprint inactive.
For CC1(C)CC(=O)c2sc(NC(=O)c3cccs3)nc2C1 the results were p53ts 32C tox 1.58µM, IMPase cell inh inactive and p53ts 39C tox 1.58µM.
Screening CSc1nn(Cc2cccc(Cl)c2)c(N(C(C)=O)C(C)=O)c1S(=O)(=O)c1ccccc1 returned p53ts 32C tox inactive, IkB signaling inactive, p53ts 39C tox 20µM and Peg3 imprint inactive[10.9 µM].
NCCCCNS(=O)(=O)c1cccc2c(Cl)cccc12 was read as p53ts 32C tox inactive, IkB signaling inactive, IMPase cell inh inactive, Luciferase inh inactive, p53ts 39C tox 16µM and Peg3 imprint inactive.
Screening CC(=O)/C=C(\C)Nc1ccc(-c2cnc(-c3ccccc3)o2)cc1 returned p53ts 32C tox inactive, IkB signaling inactive, IMPase cell inh inconclusive, Luciferase inh 10µM, p53ts 39C tox inconclusive and Peg3 imprint inactive.
`CCOc1ccccc1NC(=O)CSc1ccc2nc(-c3ccccc3)cn2n1` gave p53ts 32C tox inactive, IkB signaling inactive, p53ts 39C tox inactive and Peg3 imprint inactive[10.9 µM].
Screening Cc1cc(NC(=O)CCS(=O)(=O)c2nc(-c3ccccc3)cc(C(F)(F)F)n2)no1 returned p53ts 32C tox inconclusive, IkB signaling inconclusive, IMPase cell inh inactive, Luciferase inh inactive, p53ts 39C tox inconclusive and Peg3 imprint inactive.
For CCc1cccc(C)c1NC(=O)Cn1nc(C)n2cccc2c1=O the results were p53ts 32C tox inactive, IkB signaling inconclusive, p53ts 39C tox 13µM and Peg3 imprint inactive[10.9 µM].
Screening Cc1ccc(-c2cc(C(=O)N3CCOCC3)c3ccccc3n2)cc1 returned p53ts 32C tox inconclusive, IkB signaling inactive, IMPase cell inh inactive[1.84 µM], Luciferase inh 13µM, p53ts 39C tox inconclusive and Peg3 imprint inactive.
For C=CCNc1nc(-c2ccc(O)c(C(N)=O)c2)cs1 the results were IMPase cell inh inactive and Luciferase inh inactive.
